{
  "source": "the antibiotic and cytotoxicity screens of Wong et al. (2023)",
  "note": "Among all 39,000 compounds or so, about 3,300 (8.5%) were called active. The list comes from a sample in which actives are over-represented; it also holds similar structures and randomly drawn compounds.",
  "data": [
    {"system": "HepG2", "assay": "cytotoxicity call (relative viability < 0.9)", "details": "10 µM", "values": [
      {"compound": "Cc1ccc(S(=O)(=O)Nc2ccc3c(c2)C(=O)N([C@@H](C)CO)C[C@H](C)[C@H](CN(C)C(=O)Nc2c(C)noc2C)OCCCC[C@H](C)O3)cc1", "cytotoxicity call": "inactive"},
      {"compound": "OC1(c2ccc(Cl)c(C(F)(F)F)c2)CCN(CCCC(c2ccc(F)cc2)c2ccc(F)cc2)CC1", "note": "[listing 2 of 2 here]", "cytotoxicity call": "active"},
      {"compound": "COC(=O)[C@@H](N)c1cccc(Cl)c1", "cytotoxicity call": "inactive"},
      {"compound": "Cc1noc(C)c1S(=O)(=O)Nc1ccc2c(c1)C(=O)N([C@@H](C)CO)C[C@H](C)[C@H](CN(C)C(=O)Nc1ccc3c(c1)OCO3)O2", "cytotoxicity call": "inactive"},
      {"compound": "CN1CCCN=C1C=Cc1cccc(O)c1.O=C(O)c1cc2ccccc2c(Cc2c(O)c(C(=O)O)cc3ccccc23)c1O", "cytotoxicity call": "inactive"},
      {"compound": "CC(C)(C)[S@@](=O)N1Cc2cc(C(=O)NCc3ccc4c(c3)OCO4)nc(-c3cccc(-c4ccncc4)c3)c2[C@H]1CCO", "cytotoxicity call": "inactive"},
      {"compound": "C[N+]1(C)C[C@H](O)[C@H](C(=O)O)C1", "cytotoxicity call": "active"},
      {"compound": "C[C@H](CO)N1C[C@H](C)[C@@H](CN(C)C(=O)Nc2ccc3c(c2)OCO3)OCCCC[C@H](C)Oc2ccc(NC(=O)Nc3ccc(C(F)(F)F)cc3)cc2C1=O", "cytotoxicity call": "inactive"},
      {"compound": "CC(C)COC(=O)CNc1n[nH]c(=O)[nH]c1=O", "cytotoxicity call": "inactive"},
      {"compound": "CN[C@@H](C)C(=O)N[C@H]1CN(C(=O)CC(C)C)CC[C@H]2CC[C@@H](C(=O)NC(c3ccccc3)c3ccccc3)N2C1=O", "cytotoxicity call": "active"},
      {"compound": "C[C@H](CO)N1C[C@H](C)[C@@H](CN(C)Cc2ccc(C(F)(F)F)cc2)Oc2c(NC(=O)Nc3ccc4c(c3)OCO4)cccc2C1=O", "cytotoxicity call": "inactive"},
      {"compound": "C[C@H]1CN([C@@H](C)CO)C(=O)c2cc(NC(=O)Cc3cn(C)c4ccccc34)ccc2O[C@@H]1CN(C)Cc1ccc(Oc2ccccc2)cc1", "cytotoxicity call": "active"},
      {"compound": "C[C@@H]1CN([C@H](C)CO)C(=O)c2cccc(NC(=O)c3cnccn3)c2O[C@@H]1CN(C)Cc1ccc(C(=O)O)cc1", "cytotoxicity call": "inactive"},
      {"compound": "Cn1c(=O)c(C(=O)NCCO)c(O)c2ccccc21", "cytotoxicity call": "inactive"},
      {"compound": "CC(C)(N)c1cc(C(=O)N[C@@H]2CCc3ccc(Oc4ccnc5c4CCC(=O)N5)cc3C2)cc(C(F)(F)F)c1", "cytotoxicity call": "active"},
      {"compound": "COc1ccc(NC(=O)N(C)C[C@H]2Oc3ncc(C#C[C@H](C)O)cc3C(=O)N([C@@H](C)CO)C[C@H]2C)cc1", "cytotoxicity call": "inactive"},
      {"compound": "CN1CCN(C(=O)C[C@H]2CC[C@H]3[C@@H](COC[C@H](O)CN3C(=O)C3CCCC3)O2)CC1", "cytotoxicity call": "inactive"},
      {"compound": "C[C@@H]1CCCCO[C@H](CN(C)S(=O)(=O)c2ccc(Cl)cc2)[C@@H](C)CN([C@H](C)CO)C(=O)c2cc(NS(=O)(=O)c3ccc(Cl)cc3)ccc2O1", "cytotoxicity call": "inactive"},
      {"compound": "C[C@H]1CN([C@@H](C)CO)C(=O)Cc2cc(NC(=O)Nc3ccc4c(c3)OCO4)ccc2O[C@@H]1CN(C)S(C)(=O)=O", "cytotoxicity call": "inactive"},
      {"compound": "C[C@@H]1CCCCO[C@H](CN(C)Cc2ccccc2)[C@@H](C)CN([C@H](C)CO)C(=O)c2cc(NC(=O)Nc3ccc(F)cc3)ccc2O1", "cytotoxicity call": "inactive"},
      {"compound": "COc1ccc(C[C@@H]2c3cc(OC)c(OC)cc3CC[N@+]2(C)CCC(=O)OCCCCCOC(=O)CC[N@@+]2(C)CCc3cc(OC)c(OC)cc3[C@H]2Cc2ccc(OC)c(OC)c2)cc1OC", "cytotoxicity call": "active"},
      {"compound": "COc1ccc(S(=O)(=O)Nc2ccc3c(c2)C(=O)N([C@H](C)CO)C[C@H](C)[C@@H](CN(C)Cc2ccc(-c4ccccc4)cc2)O3)cc1", "cytotoxicity call": "inactive"},
      {"compound": "C[C@H](CO)N1C[C@H](C)[C@H](CN(C)Cc2ccc(Oc3ccccc3)cc2)Oc2ccc(NC(=O)Nc3cccc4ccccc34)cc2C1=O", "cytotoxicity call": "active"},
      {"compound": "C[C@H]1CN([C@@H](C)CO)C(=O)CCCn2nncc2CO[C@@H]1CN(C)C(=O)Nc1cccc2ccccc12", "cytotoxicity call": "inactive"},
      {"compound": "C[C@@H]1CN([C@@H](C)CO)C(=O)Cc2cc(NC(=O)Nc3ccc(C(F)(F)F)cc3)ccc2O[C@H]1CN(C)C(=O)Nc1ccc2c(c1)OCO2", "cytotoxicity call": "inactive"},
      {"compound": "C[C@@H]1CCCCO[C@H](CN(C)S(=O)(=O)c2ccccc2)[C@H](C)CN([C@@H](C)CO)C(=O)c2cc(NS(=O)(=O)c3ccc(Cl)cc3)ccc2O1", "cytotoxicity call": "inactive"},
      {"compound": "CC(C)NC(=O)N(C)C[C@@H]1Oc2c(NS(=O)(=O)c3ccc(Cl)cc3)cccc2C(=O)N([C@H](C)CO)C[C@H]1C", "cytotoxicity call": "inactive"},
      {"compound": "COc1ccc(NC(=O)Nc2ccc3c(c2)C(=O)N([C@@H](C)CO)C[C@@H](C)[C@H](CN(C)Cc2ccc(Oc4ccccc4)cc2)O3)cc1", "cytotoxicity call": "inactive"},
      {"compound": "C[C@H]1CCCCO[C@H](CN(C)C(=O)C2CCCCC2)[C@@H](C)CN([C@@H](C)CO)C(=O)c2cc(NC(=O)Nc3ccc(F)cc3)ccc2O1", "cytotoxicity call": "active"},
      {"compound": "CC(C)[C@@H](N)C(=O)O", "cytotoxicity call": "inactive"},
      {"compound": "COC(=O)C=CC(=O)OC", "cytotoxicity call": "active"},
      {"compound": "Cc1ccc(S(=O)(=O)N2C[C@@H](O)COC[C@H]3O[C@H](CC(=O)NCCCN(C)C)CC[C@@H]32)cc1", "cytotoxicity call": "inactive"},
      {"compound": "C[C@H](CO)N1C[C@H](C)[C@H](CN(C)S(=O)(=O)c2cn(C)cn2)Oc2ncc(-c3cccc(F)c3)cc2C1=O", "cytotoxicity call": "inactive"},
      {"compound": "CC(C)(C)OC(=O)CC[C@]12N=C(c3ccc(OCCCO)cc3)O[C@H]1c1ccccc1CN(Cc1ccccc1)C2=O", "cytotoxicity call": "inactive"},
      {"compound": "CNC[C@@H]1CC[C@@H](N)[C@@H](O[C@H]2[C@H](O)[C@@H](O[C@H]3OC[C@](C)(O)[C@H](NC)[C@H]3O)[C@H](N)C[C@@H]2N)O1", "cytotoxicity call": "inactive"},
      {"compound": "Cc1ccc(S(=O)(=O)N(C)C[C@@H]2OCCCC[C@H](C)Oc3ccc(NS(=O)(=O)c4ccc(Cl)cc4)cc3C(=O)N([C@H](C)CO)C[C@H]2C)cc1", "cytotoxicity call": "active"},
      {"compound": "COc1ccc(S(=O)(=O)N(C)C[C@@H]2OCCCC[C@@H](C)Oc3ccc(NC(=O)Nc4ccc(F)cc4)cc3C(=O)N([C@@H](C)CO)C[C@H]2C)cc1", "cytotoxicity call": "inactive"},
      {"compound": "O=C1CCC(=O)N1c1nccs1", "cytotoxicity call": "active"},
      {"compound": "CCc1oc(CC[C@@H](CO)NC(=O)NCCn2cc(C3(O)CCCCC3)nn2)c(C(=O)OC)c1C(=O)OC", "cytotoxicity call": "inactive"},
      {"compound": "N=C(NO)NCC[C@H](N)C(=O)O", "cytotoxicity call": "inactive"},
      {"compound": "C[N+](C)(C)CCCC[C@@H]1NC(=O)[C@H]2C[C@@H](C(=O)NCc3ccc(F)cc3)[C@@H](c3ccc(O)cc3)N2C1=O", "cytotoxicity call": "inactive"},
      {"compound": "C[C@@H]1CN([C@@H](C)CO)S(=O)(=O)c2ccc(C#CC(C)(C)O)cc2O[C@H]1CN(C)Cc1ccccc1", "cytotoxicity call": "inactive"},
      {"compound": "C[C@H]1CN([C@@H](C)CO)C(=O)c2ccccc2-c2ccccc2CO[C@H]1CN(C)Cc1ccc(-c2ccccc2)cc1", "cytotoxicity call": "inactive"},
      {"compound": "C[C@@H]1CCCCO[C@@H](CN(C)S(=O)(=O)c2ccc(F)cc2)[C@H](C)CN([C@H](C)CO)C(=O)c2cc(NC(=O)CCC(F)(F)F)ccc2O1", "cytotoxicity call": "inactive"},
      {"compound": "OC1(c2ccc(Cl)c(C(F)(F)F)c2)CCN(CCCC(c2ccc(F)cc2)c2ccc(F)cc2)CC1", "note": "[listing 1 of 2 here]", "cytotoxicity call": "active"},
      {"compound": "C[n+]1cccc(C(=O)O)c1", "cytotoxicity call": "inactive"},
      {"compound": "COc1ccc(C(=O)Nc2ccc(CN3C(=O)[C@]4(O[C@H](CCO)[C@@H]([Si](C)(C)F)[C@@H]4C)c4ccccc43)cc2)cc1", "cytotoxicity call": "inactive"},
      {"compound": "C[C@H](CO)N1C[C@H](C)[C@@H](CN(C)CC2CCCCC2)Oc2ccc(NC(=O)Nc3ccc(F)cc3)cc2C1=O", "cytotoxicity call": "inactive"},
      {"compound": "C[C@H]1CN([C@@H](C)CO)C(=O)Cc2cc(NC(=O)C3CCCCC3)ccc2O[C@@H]1CN(C)Cc1ccc(C(F)(F)F)cc1", "cytotoxicity call": "active"},
      {"compound": "Cc1noc(C)c1S(=O)(=O)Nc1cccc2c1O[C@H](CN(C)Cc1ccc(-c3ccccc3)cc1)[C@H](C)CN([C@@H](C)CO)C2=O", "cytotoxicity call": "inactive"},
      {"compound": "C[C@H]1CN([C@@H](C)CO)C(=O)c2cccc(NC(=O)CCCCCC(=O)Nc3ccccc3N)c2O[C@@H]1CN(C)C(=O)Nc1ccc(C(F)(F)F)cc1", "cytotoxicity call": "inactive"},
      {"compound": "CCC(C(C)O)n1ncn(-c2ccc(N3CCN(c4ccc(OCC5COC(Cn6cncn6)(c6ccc(F)cc6F)C5)cc4)CC3)cc2)c1=O", "note": "(stereo not drawn)", "cytotoxicity call": "active"},
      {"compound": "C[C@@H]1CCCCO[C@@H](CN(C)C(=O)NC2CCCCC2)[C@@H](C)CN([C@H](C)CO)C(=O)c2cc(NC(=O)Cc3ccccc3)ccc2O1", "cytotoxicity call": "inactive"},
      {"compound": "C[C@@H]1CCCCO[C@@H](CN(C)S(=O)(=O)c2cccs2)[C@@H](C)CN([C@H](C)CO)C(=O)c2cc(NC(=O)CCC(F)(F)F)ccc2O1", "cytotoxicity call": "inactive"},
      {"compound": "C[C@@H]1CN([C@H](C)CO)C(=O)c2cc(NC(=O)Nc3ccc4c(c3)OCO4)ccc2O[C@@H](C)CCCCO[C@@H]1CN(C)Cc1ccccc1", "cytotoxicity call": "inactive"},
      {"compound": "Cc1cccc(S(=O)(=O)N2C[C@H](O)COC[C@H]3O[C@@H](CC(=O)NCc4ccncn4)CC[C@@H]32)c1", "cytotoxicity call": "inactive"},
      {"compound": "C[C@H](CO)N1C[C@H](C)[C@@H](CN(C)C(=O)c2ccccn2)Oc2cc(Br)ccc2S1(=O)=O", "cytotoxicity call": "inactive"},
      {"compound": "C[C@H](CO)N1C[C@H](C)[C@H](CN(C)C(=O)Nc2ccccc2)Oc2ccc(NC(=O)C3CC3)cc2CC1=O", "cytotoxicity call": "inactive"},
      {"compound": "Cc1noc(C)c1S(=O)(=O)Nc1cccc2c1O[C@@H](CN(C)C(=O)Nc1ccccc1)[C@@H](C)CN([C@@H](C)CO)C2=O", "cytotoxicity call": "inactive"},
      {"compound": "C[C@H](CO)N1C[C@H](C)[C@@H](CN(C)C(=O)Nc2ccccc2)OCCCC[C@H](C)Oc2ccc(NS(=O)(=O)c3ccc(F)cc3)cc2C1=O", "cytotoxicity call": "inactive"},
      {"compound": "C[C@H](CO)N1C[C@H](C)[C@H](CN(C)Cc2ccc(-c3ccccc3)cc2)Oc2ccc(NC(=O)CCC(F)(F)F)cc2C1=O", "cytotoxicity call": "active"},
      {"compound": "C[C@@H]1CN([C@H](C)CO)C(=O)Cc2cc(NC(=O)Nc3ccc(C(F)(F)F)cc3)ccc2O[C@H]1CN(C)C(=O)Nc1ccc(C(F)(F)F)cc1", "cytotoxicity call": "inactive"},
      {"compound": "O=P(O)(O)CN1CCN(CP(=O)(O)O)CCN(CP(=O)(O)O)CCN(CP(=O)(O)O)CC1", "cytotoxicity call": "inactive"},
      {"compound": "C[C@@H]1CN([C@H](C)CO)C(=O)Cc2cc(NC(=O)Nc3ccc(C(F)(F)F)cc3)ccc2O[C@@H]1CN(C)Cc1ccc(-c2ccccc2)cc1", "cytotoxicity call": "active"},
      {"compound": "C[C@@H]1CN([C@H](C)CO)C(=O)Cc2cc(NC(=O)Cc3cn(C)c4ccccc34)ccc2O[C@@H]1CN(C)S(=O)(=O)c1cn(C)cn1", "cytotoxicity call": "inactive"},
      {"compound": "C[C@@H]1CN([C@@H](C)CO)C(=O)c2cc(NC(=O)c3ccncc3)ccc2O[C@@H]1CN(C)S(=O)(=O)c1ccc(F)cc1", "cytotoxicity call": "inactive"},
      {"compound": "COc1ccc(-n2c(N)cc(=O)[nH]c2=O)cc1", "cytotoxicity call": "inactive"},
      {"compound": "CN(C)CCCNC(=O)C[C@@H]1CC[C@@H]2[C@H](COC[C@@H](O)CN2S(=O)(=O)c2ccc(Cl)cc2)O1", "cytotoxicity call": "inactive"},
      {"compound": "C[C@H](CO)N1C[C@H](C)[C@H](CN(C)CC2CCCCC2)OCCCC[C@H](C)Oc2ccc(NC(=O)Nc3ccc(C(F)(F)F)cc3)cc2C1=O", "cytotoxicity call": "active"},
      {"compound": "CC(C)c1c(O)ccc2c1CCC1C(C)(C=O)CCCC21C", "note": "(stereo not drawn)", "cytotoxicity call": "inactive"},
      {"compound": "O=C(C[C@@H]1C[C@H]2c3cc(NS(=O)(=O)c4ccc(F)cc4)ccc3O[C@H]2[C@@H](CO)O1)N1CCOCC1", "cytotoxicity call": "inactive"},
      {"compound": "COc1ccc(S(=O)(=O)N[C@H]2CC[C@@H](CC(=O)N3CCN(c4ccccc4)CC3)O[C@H]2CO)cc1", "cytotoxicity call": "inactive"},
      {"compound": "Cc1ccc(Nc2c(-c3ccccc3)nc3ccccn23)cc1", "cytotoxicity call": "inactive"}
    ]}
  ]
}
